Data reported in PubChem BioAssay AID1159580 (chemical genetic matrix, 2015).
Values joined by “and” are separate entries in the source; they are usually repeats but may differ in a detail not shown here. Equal values may be shown once. The campaign covered roughly 5,500 compounds. About 2,000 (36%) were called active. Inconclusive results (about 18%) are left out. Cut-off read from the data, not from the text of the source: active = normalized growth mostly below about 0.91 (no sharp cut-off); inconclusive = no clear call, values can overlap the other calls; inactive = mostly above about 0.92. Some of the results follow.

Experiment: chemical genetic growth profiling, strain panel (AID 1159580);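 note: tested at 20 µM; growth read once vehicle control cultures reached saturation at 30 °C; 1 = growth at the plate median or of vehicle wells; lower values mean less growth of the strain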
Conditions: S. cerevisiae deletion strains, growth OD

Measured: normalized growth

CO[C@H]1C[C@H](O[C@H]2[C@H](C)[C@@H](OC3O[C@H](C)C[C@H](N(C)C)[C@H]3O)[C@@H](C)C[C@]3(CO3)C(=O)[C@H](C)[C@@H](O)[C@@H](C)[C@@H](C)OC(=O)[C@@H]2C)O[C@@H](C)[C@@H]1O (some centres not stated)
inactive: locus YAL013W, strain DEP1, active compounds read low 1.01 | locus YAL021C, strain ccr4, active compounds read low 1.03 | locus YAL026C, strain drs2, active compounds read low 0.991 | locus YAL030W, strain snc1, active compounds read low 1.01 | locus YBL061C, strain skt5, active compounds read low 1 | locus YBR009C, strain hhf1, active compounds read low 0.96 | locus YBR021W, strain FUR4, active compounds read low 0.994 | locus YBR023C, strain chs3, active compounds read low 1.02 | locus YBR171W, strain sec66, active compounds read low 0.996 | locus YBR229C, strain ROT2, active compounds read low 1.02 | locus YBR231C, strain swc5, active compounds read low 1.02 | locus YBR279W, strain paf1, active compounds read low 1.01 | locus YCL011C, strain gbp2, active compounds read low 0.998 | locus YCL016C, strain dcc1, active compounds read low 1.02 | locus YCL029C, strain bik1, active compounds read low 1 | locus YCL061C, strain MRC1, active compounds read low 1.02 | locus YCL069W, strain vba3, active compounds read low 1 | locus YCR088W, strain abp1, active compounds read low 1.01 | locus YDL005C, strain med2, active compounds read low 1.02 | locus YDL035C, strain GPR1, active compounds read low 1.01 | locus YDL040C, strain nat1, active compounds read low 1.01 | locus YDL074C, strain BRE1, active compounds read low 1.02 | locus YDL101C, strain DUN1, active compounds read low 1.02 | locus YDL134C, strain PPH21, active compounds read low 1.01 | locus YDL185W, strain tfp1, active compounds read low 1.01 | locus YDL192W, strain arf1, active compounds read low 1.01 | locus YDR001C, strain nth1, active compounds read low 1 | locus YDR069C, strain doa4, active compounds read low 1.03 | locus YDR101C, strain arx1, active compounds read low 1 | locus YDR137W, strain rgp1, active compounds read low 0.998 | locus YDR150W, strain NUM1, active compounds read low 1 | locus YDR159W, strain sac3, active compounds read low 0.994 | locus YDR162C, strain NBP2, active compounds read low 1.01 | locus YDR195W, strain ref2 1.01 | locus YDR297W, strain sur2, active compounds read low 1.01 | locus YDR318W, strain mcm21, active compounds read low 1.01 | locus YDR334W, strain swr1, active compounds read low 0.995 | locus YDR335W, strain msn5, active compounds read low 0.998 | locus YDR388W, active compounds read low 0.991 | locus YDR392W, strain spt3, active compounds read low 0.945 | locus YDR502C, strain sam2, active compounds read low 1.02 | locus YEL003W, strain gim4, active compounds read low 0.987 | locus YEL037C, strain rad23, active compounds read low 0.994 | locus YEL061C, strain CIN8 (second series), active compounds read low 0.999 | locus YEL061C, strain CIN8, active compounds read low 1 | locus YER015W, strain faa2, active compounds read low 0.992 | locus YER016W, strain bim1, active compounds read low 1.02 | locus YER110C, active compounds read low 0.986 | locus YER111C, strain swi4, active compounds read low 1 | locus YER155C, strain BEM2 (second series), active compounds read low 1.02 | locus YER155C, strain BEM2, active compounds read low 1 | locus YER167W, strain BCK2, active compounds read low 1.01 | locus YFR010W, strain ubp6, active compounds read low 0.988 | locus YGL078C, strain dbp3, active compounds read low 1 | locus YGL086W, strain mad1, active compounds read low 0.995 | locus YGL167C, strain pmr1, active compounds read low 0.994 | locus YGL173C, strain kem1, active compounds read low 1 | locus YGL227W, strain vid30, active compounds read low 1.02 | locus YGL240W, strain doc1, active compounds read low 1.03 | locus YGL248W, strain PDE1, active compounds read low 1.02 | locus YGL253W, strain hxk2, active compounds read low 1.02 | locus YGR078C, strain PAC10, active compounds read low 1.02 | locus YGR135W, strain pre9, active compounds read low 1.01 | locus YGR229C, strain SMI1, active compounds read low 1.03 | locus YGR252W, strain gcn5, active compounds read low 1.14 | locus YHR013C, strain ard1, active compounds read low 1.02 | locus YHR027C, strain rpn1, active compounds read low 0.999 | locus YHR030C, strain SLT2, active compounds read low 1.01 | locus YHR079C, strain IRE1 (second series), active compounds read low 0.989 | locus YHR079C, strain IRE1, active compounds read low 1.01 | locus YHR094C, strain hxt1, active compounds read low 0.98 | locus YHR129C, strain ARP1, active compounds read low 0.998 | locus YHR142W, strain chs7, active compounds read low 0.972 | locus YHR200W, strain rpn10, active compounds read low 1.01 | locus YIL066C, strain RNR3, active compounds read low 1.02 | locus YIL073C, strain SPO22, active compounds read low 1.05 | locus YIL125W, strain kgd1, active compounds read low 1 | locus YIR030C, strain dcg1, active compounds read low 0.993 | locus YJL092W, strain hpr5, active compounds read low 1.01 | locus YJL095W, strain BCK1 (second series), active compounds read low 1.01 | locus YJL095W, strain BCK1, active compounds read low 1.03 and 0.995 | locus YJL115W, strain asf1, active compounds read low 0.991 | locus YJL129C, strain trk1, active compounds read low 1 | locus YJL134W, strain LCB3, active compounds read low 1 | locus YJL154C, strain vps35, active compounds read low 1 | locus YJL164C, strain tpk1, active compounds read low 0.982 | locus YJL166W, strain qcr8, active compounds read low 1.03 | locus YJL168C, strain set2, active compounds read low 0.987 | locus YJL187C, strain SWE1 (second series), active compounds read low 1.02 | locus YJL187C, strain SWE1, active compounds read low 1 | locus YJR043C, strain POL32, active compounds read low 1.02 | locus YJR066W, strain TOR1, active compounds read low 0.981
